Measured values as given in PubChem BioAssay AID1159580 (chemical genetic matrix, 2015).
Out of some 5,500 compounds screened, about 2,000 (36%) were called active. Another 18% or so got no clear call; they are omitted. Rule as the data show it: active = normalized growth mostly below about 0.91 (no sharp cut-off); inconclusive = no clear call, values can overlap the other calls; inactive = mostly above about 0.92. This is one part of the list.

Experiment: chemical genetic growth profiling, strain panel (AID 1159580);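 also: tested at 20 µM; growth read once vehicle control cultures reached saturation at 30 °C; 1 = growth at the plate median or of vehicle wells; lower values mean less growth of the strain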
Details: S. cerevisiae deletion strains, growth OD

Measured: normalized growth

COC(=O)c1c(-c2cc(OC)c(OC)c(OC)c2)c2ccnc(OCc3ncccn3)c2c(=O)n1Cc1ccnc(C)c1
inactive: locus YAL013W, strain DEP1, active compounds read low 1 | locus YAL040C, strain CLN3, active compounds read low 0.889 | locus YCL061C, strain MRC1 (second series), active compounds read low 1.01 | locus YDR363W, strain ESC2, active compounds read low 1.01 | locus YER002W, strain NOP16, active compounds read low 1 | locus YGR078C, strain PAC10, active compounds read low 1.01 | locus YMR263W, strain SAP30, active compounds read low 1.01 | locus YMR307W, strain GAS1, active compounds read low 1.01 | locus YNL153C, strain GIM3, active compounds read low 1.01 | locus YNL175C, strain NOP13, active compounds read low 1 | locus YNL197C, strain WHI3, active compounds read low 0.989 | locus YNL224C, strain SQS1, active compounds read low 0.993 | locus YNL322C, strain KRE1, active compounds read low 1.01 | locus YOR083W, strain WHI5 (second series), active compounds read low 0.999 | locus YPL055C, strain LGE1, active compounds read low 1.01

CC(=O)c1c(O)cc(O)cc1O
inactive: locus YAL021C, strain ccr4, active compounds read low 1.04 | locus YAL026C, strain drs2, active compounds read low 0.987 | locus YAL030W, strain snc1, active compounds read low 0.981 | locus YBL061C, strain skt5, active compounds read low 0.985 | locus YBR009C, strain hhf1, active compounds read low 1.02 | locus YBR023C, strain chs3, active compounds read low 0.995 | locus YBR171W, strain sec66, active compounds read low 0.964 | locus YBR231C, strain swc5, active compounds read low 0.947 | locus YBR279W, strain paf1, active compounds read low 0.991 | locus YCL011C, strain gbp2, active compounds read low 0.978 | locus YCL016C, strain dcc1, active compounds read low 1.03 | locus YCL061C, strain MRC1, active compounds read low 1 | locus YCL069W, strain vba3, active compounds read low 0.949 | locus YCR088W, strain abp1, active compounds read low 0.967 | locus YDL005C, strain med2, active compounds read low 0.97 | locus YDL040C, strain nat1, active compounds read low 0.973 | locus YDR001C, strain nth1, active compounds read low 0.981 | locus YDR069C, strain doa4, active compounds read low 0.937 | locus YDR137W, strain rgp1, active compounds read low 1.01 | locus YDR159W, strain sac3, active compounds read low 0.967 | locus YDR195W, strain ref2 0.914 | locus YDR297W, strain sur2, active compounds read low 0.982 | locus YDR334W, strain swr1, active compounds read low 0.96 | locus YDR335W, strain msn5, active compounds read low 0.973 | locus YDR392W, strain spt3, active compounds read low 0.952 | locus YEL003W, strain gim4, active compounds read low 0.979 | locus YEL037C, strain rad23, active compounds read low 0.974 | locus YEL061C, strain CIN8 (second series), active compounds read low 0.961 | locus YER015W, strain faa2, active compounds read low 0.988 | locus YER016W, strain bim1, active compounds read low 0.972 | locus YER111C, strain swi4, active compounds read low 0.975 | locus YER155C, strain BEM2 (second series), active compounds read low 0.969 | locus YFR010W, strain ubp6, active compounds read low 0.948 | locus YGL167C, strain pmr1, active compounds read low 0.992 | locus YGL173C, strain kem1, active compounds read low 0.993 | locus YGL227W, strain vid30, active compounds read low 0.968 | locus YGL240W, strain doc1, active compounds read low 0.981 | locus YGL253W, strain hxk2, active compounds read low 0.938 | locus YHR013C, strain ard1, active compounds read low 0.985 | locus YHR027C, strain rpn1, active compounds read low 0.997 | locus YHR030C, strain SLT2, active compounds read low 0.986 | locus YHR079C, strain IRE1, active compounds read low 0.974 | locus YHR142W, strain chs7, active compounds read low 0.988 | locus YJL092W, strain hpr5, active compounds read low 0.978 | locus YJL095W, strain BCK1 (second series), active compounds read low 0.981 | locus YJL095W, strain BCK1, active compounds read low 0.992 | locus YJL115W, strain asf1, active compounds read low 0.999 | locus YJL129C, strain trk1, active compounds read low 0.977 | locus YJL154C, strain vps35, active compounds read low 0.973 | locus YJL164C, strain tpk1, active compounds read low 1.02 | locus YJL166W, strain qcr8, active compounds read low 0.989 | locus YJL187C, strain SWE1, active compounds read low 0.99 | locus YJR066W, strain TOR1, active compounds read low 0.952 | locus YKL160W, strain elf1, active compounds read low 1.03 | locus YKR026C, strain gcn3, active compounds read low 0.948 | locus YKR091W, strain srl3, active compounds read low 0.988 | locus YLL001W, strain dnm1, active compounds read low 0.978 | locus YLL026W, active compounds read low 0.998 | locus YLL041C, strain sdh2, active compounds read low 0.983 | locus YLR027C, strain aat2, active compounds read low 0.993 | locus YLR113W, strain HOG1, active compounds read low 0.97 | locus YLR221C, strain rsa3, active compounds read low 0.955 | locus YLR258W, strain gsy2, active compounds read low 0.989 | locus YLR262C, strain YPT6 (second series), active compounds read low 1.06 | locus YLR320W, strain mms22, active compounds read low 0.978 | locus YLR342W, strain FKS1, active compounds read low 0.978 | locus YLR357W, strain rsc2, active compounds read low 0.982 | locus YLR370C, strain arc18, active compounds read low 0.961 | locus YLR384C, strain iki3, active compounds read low 0.973 | locus YML120C, strain ndi1, active compounds read low 0.998 | locus YMR058W, strain fet3, active compounds read low 0.975 | locus YMR125W, strain sto1, active compounds read low 0.958 | locus YMR129W, active compounds read low 0.978 | locus YMR205C, strain PFK2, active compounds read low 1.03 | locus YMR231W, strain pep5, active compounds read low 0.968 | locus YNL071W, strain lat1, active compounds read low 0.984 | locus YNL183C, strain NPR1, active compounds read low 0.938 | locus YNL209W, strain ssb2, active compounds read low 0.997 | locus YNL248C, strain rpa49, active compounds read low 1.01 | locus YNL322C, strain KRE1 (second series), active compounds read low 0.99 | locus YNR049C, strain mso1, active compounds read low 0.978 | locus YOR001W, strain rrp6, active compounds read low 0.922 | locus YOR070C, strain gyp1, active compounds read low 0.988 | locus YOR080W, strain dia2, active compounds read low 0.962 | locus YOR083W, strain WHI5, active compounds read low 1.03 | locus YOR106W, strain vam3, active compounds read low 1.04 | locus YOR231W, strain MKK1, active compounds read low 0.982 | locus YOR265W, strain rbl2, active compounds read low 0.976 | locus YOR270C, strain vph1, active compounds read low 1.01 | locus YOR290C, strain snf2, active compounds read low 1.03 | locus YPL051W, strain arl3, active compounds read low 0.965 | locus YPL078C, strain atp4, active compounds read low 1.03 | locus YPL106C, strain sse1, active compounds read low 0.958 | locus YPL240C, strain hsp82, active compounds read low 0.979 | locus YPL256C, strain CLN2, active compounds read low 0.973
